# Pf apPOL block – Pf-apPOL DNA polymerase inhibition | 0.25% of 210,000 active | Recombinant Pf-apPOL, molecular beacon fluorescence, 1.5 h | inhibition, % at 10 µM
# mHTT CaM bind – inhibitors of human mutant huntingtin-calmodulin interaction; P42858; AlphaScreen His-mHTT/GST-CaM binding, luminescence; inhibition, % at 15 µM; 3.6% of 190,000 active; AID 1671202;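 further: 0% = both proteins with DMSO and 100% = one protein alone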
# An asterisk follows results filed as active; i = inactive; x = not tested or not shown; ! = a repeat was not active. An excerpt weighted towards active compounds, which were near 3.6% of everything screened. No stated cut-off is given here; in the data, active means inhibition above about 50%; inactive means the rest.
SMILES,Pf apPOL block,mHTT CaM bind
Cc1ccc(CCNS(=O)(=O)c2ccc3[nH]c4c(c3c2)CCCC4)cc1,0,85*
COc1ccc(S(=O)(=O)Nc2cccc(Cl)c2C)cc1,1,-5
CCn1c(C2CCN(Cc3ccc(Cl)cc3)C2)nc2cccnc21 (stereo not drawn),-12,57*
O=C(Nc1nc(-c2ccco2)cs1)c1csc(-c2cnccn2)n1,76*,6
O=C(O)CCCc1nc2ccccc2[nH]1,-2,-6
CSc1nc2c(c(Nc3ccc(C)cc3)n1)CCC2,-11,11
COc1ccc(C(Nc2cc(C)ccn2)c2ccc3ccc(C)nc3c2O)cc1OC (stereo not drawn),-55,96*
OC(COCC1CC2CCC1C2)CN1CCc2ccccc2C1 (stereo not drawn),0,-2
COc1cccc(NC(=O)CSc2nc3n[nH]c(C)c3c(=N)n2-c2ccc(C)cc2)c1,0,57*
Cc1c(Cl)cccc1NC(=O)N1CC2CCCN2c2ccccc21 (stereo not drawn),-3,77*
Cc1oc2ccn(Cc3cccc(F)c3)c(=O)c2c1C(=O)N1CCCC(C)C1 (stereo not drawn),-5,20
CN(C)CCCNC(=O)c1cc2c(n1C)CCN(Cc1ccc(F)cc1)C2,2,96*
CC(C)c1c(C2CCN(C(=O)c3cc(F)ccc3F)CC2)noc1N,-4,-7
Cc1ccc(NC(=O)CN(C)S(=O)(=O)c2ccc3[nH]c4c(c3c2)CCCC4)c(C)c1,-2,47
O=[N+]([O-])c1cc(C(F)(F)F)cc([N+](=O)[O-])c1N1CCCCC1,-2,24
COc1ccc(NC(=O)N2CCn3cccc3C2Cc2ccccc2)c(OC)c1 (stereo not drawn),-1,54*
Cc1ccc(NC(=O)N2CC3CCCN3c3ccccc32)cc1C (stereo not drawn),3,84*
Cc1nc(C)c(-c2csc(Nc3ccc(N)cc3)n2)s1,-23,87*
COc1cc(/C=C2\SC(=Nc3ccccc3)NC2=O)cc(OC)c1OC,-16,18
COc1cccc(C(=O)N2CCC(n3nc(-c4ccsc4)ccc3=O)CC2)c1,-2,100*
Cc1ccc(N2COc3cc4c(cc3C2)OCO4)cc1,-5,14
O=C(CSc1nnc(-c2ccco2)n1-c1ccccc1)Nc1ccccc1,4,14
CCSc1nnc2c(n1)OC(c1ccccn1)Nc1ccc(Br)cc1-2 (stereo not drawn),0,10
O=C(C1CCCCC1)N1CC(c2nc(-c3cccnc3)no2)C2(CCOCC2)C1 (stereo not drawn),-8,1
COc1ccc(Br)cc1NC(=O)c1coc(=O)c2ccccc12,-3,5
SMILES,Pf apPOL block,mHTT CaM bind
COc1ccc2nc(SC(=O)c3ccccc3)nc(C)c2c1,-5,100*
CSc1ccc(C2C(C#N)=C(N)Oc3cc(N(C)C)ccc32)cc1 (stereo not drawn),-4,42
O=C(NCc1cc(F)cc(F)c1)C1CCN(c2cncnc2N2CCOCC2)CC1,-1,8
Cc1ccc(CNC(=O)C(=O)Nc2c(C)cc(C)cc2C)cc1,-8,2
CSc1ncccc1C(=O)N1CCC(CCOc2ccccc2)CC1,-3,13
Cc1nc(Nc2ccc(F)cn2)sc1C(=O)N1CCN(c2ccccc2)CC1,-10,68*
CCCCOc1ccc(C2C3CCCC=C3C(C#N)=C(N)C2(C#N)C#N)cc1 (stereo not drawn),1,55*
COC(=O)c1n[nH]nc1[N+](=O)[O-],x,-1
CC1(C)CC(CCN(Cc2ccccc2)C(=O)c2ccco2)(c2ccccc2)CCO1 (stereo not drawn),-1,26
Cc1c(C(=O)NCCN(C)C)sc2ncn(Cc3ccccc3F)c(=O)c12,-17,0
Cc1ccc(NC(=O)CN2C(=O)C3C4C=CC(CC4)C3C2=O)cc1F (stereo not drawn),0,-2
COc1cc2c(c(OC)c1[N+](=O)[O-])C=CC1(O2)N(C)c2ccccc2C1(C)C (stereo not drawn),3,32
O=C1CC(c2noc(-c3ccccc3F)n2)CN1c1ccccc1 (stereo not drawn),-5,-4
COc1cc(C2CC(=O)Oc3c(C(CCN4CCOCC4)c4ccc(N(C)C)cc4)c(OC)cc(OC)c32)cc(OC)c1OC (stereo not drawn),-4,65*
COc1ccc(C2c3sc(=O)[nH]c3SC3C4CCC(C4)C23)cc1 (stereo not drawn),-4,38
COc1ccc(C2C(C(=O)N(C)c3cc(Cl)ccc3C)CC(=O)N2c2ccc(OC)cc2)cc1 (stereo not drawn),-5,17
CSc1nnc2c(n1)OC(c1ccc(Br)s1)N(C(C)=O)c1ccccc1-2 (stereo not drawn),5,71*
COc1ccc(NC(=O)c2cc(Cl)ccc2OC)c(OC)c1,9,-4
O=C(NC1CCCC1)c1c[nH]c2ncccc12,27,12
CCC(=O)N1CCc2c(c(C(=O)NCc3ccc(Cl)cc3)nn2C)C1,-8,81*
O=C(Nc1ccccc1N1CCCN(Cc2ccc(F)cc2)C1=O)C1CCC1,0,7
CCN1CCN(c2nc(-c3ccccc3)ncc2C(=O)Nc2ccc(C)cc2)CC1,0,16
COc1ccc(C(=O)N2CCCCCC2)cc1OC,-12,-29
CCc1c(C)[nH]n(-c2nn[nH]n2)c1=O,x,100*
COc1cc2c(cc1OC)C(C(=O)N(C)c1ccc(C(C)C)cc1)C(c1cccs1)N(C)C2=O (stereo not drawn),3,39
SMILES,Pf apPOL block,mHTT CaM bind
Cc1ccc(C(=O)Nc2cnc(N3CCCCCC3)nc2)s1,-6,-1
O=C1Nc2ccccc2OC1C(=O)N1CCN(c2ccccc2F)CC1 (stereo not drawn),-1,-9
O=C(Nc1c(F)cccc1F)N1CCc2[nH]cnc2C1c1ccccn1 (stereo not drawn),-8,56*
COc1ccc(CCNc2oc(COc3ccccc3C)nc2C#N)cc1,-3,52*
O=C(Nc1ccc([N+](=O)[O-])cc1Br)c1ccco1,2,5
COc1ccc(C2CCCN2C(=O)Nc2ccc(Cl)cc2)cc1 (stereo not drawn),0,-8
CCN(Cc1ccncc1)C(=O)c1ccc(-c2ccc(F)cc2)s1,0,37
Cc1cccc(C(=O)N2CCC(CCOc3ccccc3)CC2)c1,-4,-12
CC(NC(=O)c1cc(C(=O)NC(C)c2ccccc2)cc([N+](=O)[O-])c1)c1ccccc1 (stereo not drawn),1,3
NC(=NOC(=O)c1cccs1)c1cccc(CSc2ccccn2)c1,-4,x
COc1ccc(N2C(=O)CSC2c2cccc(Br)c2)c(OC)c1 (stereo not drawn),0,13
CCOCCCNC(=O)C1CCCN(C(=O)c2cc(C)cc(C)c2)C1 (stereo not drawn),-1,6
O=C(NCc1ccc(F)cc1)N1CCC2(CC1)Nc1ccccc1-n1cccc12,-4,56*
O=C(O)c1cccc(N2C(=O)/C(=C/c3ccc([N+](=O)[O-])cc3)C=C2c2ccccc2)c1,3,18
COc1ccc(CC(=O)N2CCC3(CC2)NC(=O)c2ccccc2N3C)cc1OC,-1,5
CC(C)N(C)C(=O)C1CN(C(=O)C2CCCC2)CC1c1cccc(C(F)(F)F)c1 (stereo not drawn),-2,25
O=[N+]([O-])c1cc2c(cc1CNc1ccc3cn[nH]c3c1)OCO2,-1,45
Cc1ccc2nc(NC(=O)c3cc([N+](=O)[O-])ccc3Cl)sc2c1,-3,-2
O=C(CSc1ccc(-c2ccccn2)nn1)c1ccc([N+](=O)[O-])cc1,2,100*

# Bioassay records: PubChem, University of Kansas High Throughput Screening Laboratory
